# PubChem BioAssay AID504848 (National Center for Advancing Translational Sciences (NCATS), 2011)
# Out of some 2,300 compounds screened, about 1,400 (61%) were called active. Not shown: some 29% with an inconclusive outcome. Calls come from the whole dose curve; as a rule, active = well fitted inhibition curve with a large enough effect; inconclusive = small, poorly fitted or top-dose-only effect, or effect the other way; inactive = no such curve, though single readings can be large or run the other way. So high a share suggests a set chosen from earlier hits. The list shows a part of the results.
# Assay: Confirmation screen for delayed death inhibitors of the malarial parasite plastid, 96 hour incubation; note: nearly all actives have a fitted effect of over 60% in size
# Details: P. falciparum luciferase growth in erythrocytes; series mostly up to 28.7 µM
# Procedure, shortened: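 Erythrocytes infected with luciferase-expressing P. falciparum (2% hematocrit, 0.1% parasitemia final) in RPMI 1640 with 0.5% Albumax, exposed to compounds 96 h at 37 C, 5% CO2. Growth inhibition read as decreased luciferase luminescence.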
# Potency is the fitted concentration of half-maximal effect.
row,SMILES,Potency
1,CCC(=O)c1ccc(N2CCN(C(=O)c3cc([N+](=O)[O-])ccc3N3CCN(C)CC3)CC2)c(F)c1,11.2 µM (active)
2,O=[N+]([O-])c1cccc(-c2c[n+]3c(n2-c2ccccc2)SCC3)c1,1.78 µM (active)
3,CCOc1ccccc1OCCC(=O)N1CCN(S(=O)(=O)c2ccccc2[N+](=O)[O-])CC1,11.2 µM (active)
4,CCN(CC)C(=O)COc1coc(CN2CCN(c3ccccc3)CC2)cc1=O,7.94 µM (active)
5,CC(C)=N/N=C1/NC(=O)C(Cc2ccccc2)S1 (stereo not given),7.94 µM (active)
6,CC(=O)/C(C#N)=C1\NC(=O)C(Cc2ccc(C)c(Cl)c2)S1 (stereo not given),12.6 µM (active)
7,CC(C)NC(=O)c1onc(CSc2cccc(F)c2)c1C(=O)O,inactive
8,O=C(COc1ccc(Cl)cc1)NCc1nnc2c3ccccc3c(-c3ccccc3)nn12,12.6 µM (active)
9,Cc1ccc(S(=O)(=O)Nc2cccc3ncccc23)s1,3.98 µM (active)
10,Cc1c(Cl)ccc2c(C(=O)O)cc(-c3ccccc3)nc12,inactive
11,COCCNC(=O)CCCCCN1C(=O)CCC1=O,inactive
12,O=C(N/N=C/c1ccccn1)c1cc([N+](=O)[O-])cc([N+](=O)[O-])c1,3.16 µM (active)
13,O=S(=O)(NCC(O)c1ccccc1)c1cc(Cl)sc1Cl (stereo not given),inactive
14,COc1cc(/C=C/C(=O)Nc2cccnc2)cc(OC)c1OC,11.2 µM (active)
15,CCc1nn2c(=O)cc(COc3cccc(NC(=O)c4ccco4)c3)nc2s1,10 µM (active)
16,CC1CCN(CCCNS(=O)(=O)c2cc(Br)cc3c2N(C(=O)C2CC2)CC3)CC1,12.6 µM (active)
17,COc1ccc(N2CCN(CCCn3c(=S)[nH]c4ccccc4c3=O)CC2)cc1,12.6 µM (active)
18,CCC/C(C#CCCN1C(=O)c2ccccc2C1=O)=C1/c2ccccc2C(=O)N1c1ccccc1,5.01 µM (active)
19,CC1CCCCC1NC(=O)/C(C#N)=C/C=C/c1ccccc1[N+](=O)[O-] (stereo not given),4.47 µM (active)
20,COc1cc2c(O)c3c(c(-c4ccc5c(c4)OCO5)c2cc1OC)C(=O)OC3,6.31 µM (active)
21,Cc1cccc(NC(=S)/N=C(\N)Nc2nc(C)c3ccccc3n2)c1,12.6 µM (active)
22,O=C(CC1Sc2ccccc2NC1=O)OCc1cc(=O)oc2cc(O)ccc12 (stereo not given),7.08 µM (active)
23,O=C(c1ccc(Cl)cc1)C(CN1CCCCC1)c1ccccc1 (stereo not given),12.6 µM (active)

row,SMILES,Potency
1,C=CCNC(=O)c1oc2ccc(S(=O)(=O)N3CCCCC3)cc2c1C,11.2 µM (active)
2,CCc1ccc(C2c3[nH]c4ccccc4c3CCN2C(=O)c2cc(C)nn2C)cc1 (stereo not given),3.55 µM (active)
3,COc1ccc(-n2c(C)cc(C(=O)Cn3c(NCCO)nc4ccccc43)c2C)cc1,10 µM (active)
4,O=C(/C=C/c1cccnc1)c1ccc(O)cc1,11.2 µM (active)
5,CC(C)(C)c1cc(C(=O)NNc2cccc(Cl)c2)n(Cc2ccccc2)n1,10 µM (active)
6,COc1ccccc1Nc1nnc(SCC(=O)N2CCCC2)s1,2.51 µM (active)
7,CCN(CC)CCn1c(SCC(=O)NCc2ccccc2)nc2c(sc3ccccc32)c1=O,5.01 µM (active)
8,CCOC(=O)N1CCN(C(=O)c2ccc(Cl)c(S(=O)(=O)N3CCCC3)c2)CC1,12.6 µM (active)
9,CCN(CC)CCNC(=O)C1c2cc(OC)c(OC)cc2C(=O)N2CCc3ccccc3C12 (stereo not given),2.24 µM (active)
10,CCOC(=O)[C@H]1[C@H]2COc3cc(OC)ccc3[C@@H]2N2C(=O)N(c3ccc(Cl)cc3)C(=O)[C@@]12C,inactive
11,Cc1c(O)ccc2c(CN(C)Cc3ccccc3)cc(=O)oc12,12.6 µM (active)
12,O=C(O)c1ccc(/C=N/NC(=O)c2ccc3c(c2)OCCO3)cc1,inactive
13,Cc1ccc(OCC(=O)NNc2c3ccccc3nc3ccccc23)cc1,6.31 µM (active)
14,Cc1c(/C=N/NC(=O)c2cccs2)c2ccccc2n1Cc1ccccc1Cl,3.16 µM (active)
15,CCN(CC)c1ccc(/C=N/Nc2nc3ccccc3[nH]2)cc1,2.51 µM (active)
16,Cc1cccc(C)c1NC(=O)C(=O)c1cn(C)c2ccccc12,15.8 µM (active)
17,Cc1ccccc1CN(C)Cc1cc(=O)oc2c(C)c(C)ccc12,15.8 µM (active)
18,CCOc1ccc2c(c1)OC(c1ccccc1)(C(F)(F)F)NC2=O (stereo not given),1.41 µM (active)
19,COc1ccccc1C1CCCN1Cc1nc(-c2ccc(C)s2)oc1C (stereo not given),14.1 µM (active)
20,COCCN1CCCC(CNCc2cn(C)nc2-c2ccc(Oc3ccccc3)cc2)C1 (stereo not given),7.08 µM (active)
21,COc1cc2c(cc1OC)CN(Cc1cc(=O)oc3c(C)c(C)ccc13)CC2,15.8 µM (active)
22,CCN1CCC(Nc2ccnc3cc(Cl)ccc23)CC1,0.158 µM (active)
